PLK1 PBD block: qHTS for Inhibitors of PLK1-PDB (polo-like kinase 1 - polo-box domain): Primary Screen; Serine/threonine-protein kinase PLK1 (Homo sapiens), P53350; Plk1 PBD binding of FITC phosphopeptide, fluorescence polarization; Potency, µM, for inactives: max response, negative = inhibition, most hits filed as inhibitors; actives 2.8% (n = 360,000); AID 720504, 2013; also: series mostly up to about 57 µM; nearly all actives have a fitted effect of over 65% in size
TrxR1 substrate: qHTS Assay for Substrates of Mammalian Selenoprotein Thioredoxin Reductase 1 (TrxR1): qHTS; Thioredoxin reductase 1, cytoplasmic (Rattus norvegicus), O89049; purified TrxR1 substrate turnover, NADPH consumption readout; Potency, µM (titrated, usually from 114 µM), for inactives: at the highest dose activity change, negative = substrate turnover; actives 0.01% (n = 390,000); also: nearly all actives have a fitted effect of over 50% in size
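Rat TrxR1, dispensed at 90 nM, was prereduced with 400 uM NADPH (final) for 5 min at ~22 deg C, then incubated with compound 15 min before 400 uM selenite. A first-read NADPH fluorescence drop versus no-compound background flagged substrates.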
mIDH1 inhibitor: qHTS for Inhibitors of mutant isocitrate dehydrogenase 1 (IDH1): qHTS. Isocitrate dehydrogenase [NADP] cytoplasmic (Homo sapiens), O75874. Potency, µM (highest dose often 76.6 µM), for inactives: at the highest dose activity change, negative = inhibition, actives largely listed as inhibitors. IDH1-R132H enzyme, NADPH consumption, diaphorase/resazurin fluorescence. actives 0.093% (n = 390,000); also: nearly all actives have a fitted effect of over 65% in size
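IDH1-R132H (0.5 ug/mL) preincubated 30 min with compound, then NADPH (0.016 mM) and alpha-KG (2 mM) added; 80 min at RT, pH 7.5. Remaining NADPH coupled via diaphorase/resazurin to fluorescence (540/590 nm); concentration-response curves normalized to no-enzyme control.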
VDR inh: Inhibitors of the vitamin D receptor (VDR): qHTS; Potency, µM, without a hit: max response, negative = inhibition, usual class: inhibitors; VDR-SRC2-3 peptide fluorescence polarization, 2 h; Vitamin D3 receptor (Homo sapiens), P11473; AID 504847, 2011; actives 0.93% (n = 400,000)
Target sequence (P11473 whole entry, looked up): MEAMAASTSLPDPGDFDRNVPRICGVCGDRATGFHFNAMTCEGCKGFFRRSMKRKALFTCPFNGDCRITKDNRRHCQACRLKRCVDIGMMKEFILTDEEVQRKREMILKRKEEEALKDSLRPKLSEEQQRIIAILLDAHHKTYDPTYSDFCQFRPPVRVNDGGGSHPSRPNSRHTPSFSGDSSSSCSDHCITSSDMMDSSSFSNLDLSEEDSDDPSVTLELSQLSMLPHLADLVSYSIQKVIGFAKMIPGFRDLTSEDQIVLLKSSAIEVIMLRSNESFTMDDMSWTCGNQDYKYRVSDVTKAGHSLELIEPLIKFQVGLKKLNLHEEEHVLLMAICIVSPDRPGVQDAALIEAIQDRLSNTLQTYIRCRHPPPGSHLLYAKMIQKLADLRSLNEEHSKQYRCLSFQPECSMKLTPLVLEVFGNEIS
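Measured by FP: displacement of SRC2-3 coactivator peptide from VDR by library compounds, following a two-hour ambient incubation.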
Sfp inh: qHTS Assay for Inhibitors of Bacillus subtilis Sfp phosphopantetheinyl transferase (PPTase) | 4'-phosphopantetheinyl transferase ffp (Bacillus subtilis), Q9F4F7 | Biochemical Sfp PPTase activity, qHTS | Potency, µM, for the others: largest response in the series, negative = inhibition, most hits filed as inhibitors | actives 3.5% (n = 310,000) | AID 1490, 2009;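 also: the enzyme is Sfp with the accession as filed and its product quenches rhodamine fluorescence; 0% = enzyme reaction without inhibitor and -100% = no enzyme wells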
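Step 1, compound plus 15 nM Sfp-PPTase, 15 min, room temperature. Step 2, add rhodamine-CoA (5 uM) and BHQ-2-YbbR (12.5 uM). Step 3, read 525/598 nm fluorescence at 0 and 30 min.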
TrxR1 inh: qHTS Assay for Inhibitors of Mammalian Selenoprotein Thioredoxin Reductase 1 (TrxR1): qHTS | actives 1% (n = 390,000) | AID 588453, 2011 | recombinant rTrxR1, NADPH fluorescence consumption, selenite substrate | Thioredoxin reductase 1, cytoplasmic (Rattus norvegicus), O89049 | Potency, µM (doses to about 114 µM), for the others: top-dose activity change, negative = inhibition, hits mostly inhibitors; also: nearly all actives have a fitted effect of over 65% in size
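Rat TrxR1 (90 nM in the dispensed reagent) was pre-reduced with 400 uM NADPH for 5 min at room temperature, then incubated with compound for 15 min. After 400 uM selenite was added, NADPH fluorescence (Ex 340/Em 450 nm) was followed for 8 min.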
* = called active by the depositor; [ ] = another dose, or the depositor's remark. Rows were chosen to be rich in hits. Some 5.2% of all compounds tested hit in one or more screens of this group. Calls follow the shape of the dose curve; as a rule, active = well fitted curve in the direction sought with a large enough effect; inconclusive = small, poorly fitted or top-dose-only effect, or another doubt; inactive = no such curve, though single readings can be large; an effect the other way counts as inactive or inconclusive. Unless noted, % is scaled to controls: 0 for no effect and ±100 for the full control effect; potency is read from the fitted curve at half-maximal effect.

Results for CCOc1c(Cl)cc(CNc2ccc3[nH]c(=O)[nH]c3c2)cc1OC ?
TrxR1 substrate: -3%; mIDH1 inhibitor: 6%; VDR inh: 6%; TrxR1 inh: inconclusive

Results for Cc1ccccc1C(=O)NCC(=O)NC1CC1 ?
PLK1 PBD block: 2%; TrxR1 substrate: 1%; mIDH1 inhibitor: 4%; VDR inh: -13%; TrxR1 inh: 10%

What do the screens show for `COc1cccc([C@@H]2Oc3ccc(OC)cc3C[C@H]2OC(=O)NS(=O)(=O)c2ccc(C)cc2)c1`?
VDR inh: 3%; Sfp inh: -5%

How did Cc1ccc(NC(=O)CN2C(=O)S/C(=C\c3cc(Cl)c(OCC(=O)O)c(Cl)c3)C2=O)cc1 do in these assays?
PLK1 PBD block: 24µM*; TrxR1 substrate: -6%; mIDH1 inhibitor: 37µM*; VDR inh: 71µM*; Sfp inh: 50µM*; TrxR1 inh: -12%

What do the screens show for `Cc1noc(C)c1NC(=O)N(C)C[C@@H]1Oc2cc(Br)ccc2S(=O)(=O)N([C@H](C)CO)C[C@@H]1C`?
PLK1 PBD block: -8%; mIDH1 inhibitor: 1%

Results for O=C1NC[C@H](CCCCN2C[C@H](Cc3ccccc3)N(CCc3ccc(O)cc3)C(=O)C2=O)N(CCc2ccccc2)C1=O ?
PLK1 PBD block: -8%

Results for Cc1ccc(-c2nc(CS(=O)CC(=O)NC3CC3)c(C)o2)cc1 (stereo not drawn) ?
PLK1 PBD block: -4%; TrxR1 substrate: 4%; mIDH1 inhibitor: 0%; VDR inh: -26%; Sfp inh: 0%; TrxR1 inh: 19%

How did C=C(C)C(=O)OCCOC(=O)C(=C)C do in these assays?
VDR inh: 0%; Sfp inh: -1%

How did CCOCC(=O)Nc1cc(S(=O)(=O)N2CCOCC2)ccc1N1CCCCC1 do in these assays?
PLK1 PBD block: 4.7µM*; TrxR1 substrate: 9%[57.1 µM]; mIDH1 inhibitor: -1%; VDR inh: inconclusive; Sfp inh: 11µM*; TrxR1 inh: -6%[57.1 µM]

Results for COc1ccc(C(=O)CSc2nc3nn(-c4ccccc4)c(=O)c-3c3n2CCCCC3)c(OC)c1 ?
PLK1 PBD block: -6%; mIDH1 inhibitor: -2%

Results for COc1cccc(C(=O)NC(c2ccccc2)C2CCCC2)c1 (stereo not drawn) ?
PLK1 PBD block: 11µM*; TrxR1 substrate: 0%[57.1 µM]; mIDH1 inhibitor: -3%; VDR inh: -25%; Sfp inh: 14%; TrxR1 inh: 17%[57.1 µM]

Results for Cc1nc(N)sc1-c1csc(Nc2ccc(Cl)cn2)n1 ?
PLK1 PBD block: inconclusive; TrxR1 substrate: 0%; mIDH1 inhibitor: 1%; VDR inh: -23%; Sfp inh: 20µM*; TrxR1 inh: -3%

Results for COc1cccc(-c2cc3c(-n4cccc4)ncnc3o2)c1 ?
PLK1 PBD block: -9%; TrxR1 substrate: 22%[57.1 µM]; mIDH1 inhibitor: 0%; VDR inh: 12%; Sfp inh: 22µM*; TrxR1 inh: 24%[57.1 µM]

What do the screens show for `COC1=CC(=O)c2ccccc2C1=O`?
PLK1 PBD block: -19%; TrxR1 substrate: -6%; mIDH1 inhibitor: -27%; VDR inh: -14%; TrxR1 inh: inconclusive

Results for CC(C)C[C@@H](CN1CCC[C@@H]1CN1C(=O)C(=O)NC[C@@H]1Cc1ccccc1)N1C[C@H](Cc2ccccc2)N(CC2CCCCC2)C(=O)C1=O ?
PLK1 PBD block: -5%

What do the screens show for `Nn1c(Cc2ccc(Br)cc2)n[nH]c1=S`?
PLK1 PBD block: 12µM*; TrxR1 substrate: -2%; mIDH1 inhibitor: 7%; VDR inh: 89µM*; Sfp inh: 35µM*; TrxR1 inh: -15%

What do the screens show for `O=C(NC(=S)Nc1ccc(CN2CCOCC2)cc1)c1cccc(F)c1`?
PLK1 PBD block: -7%; TrxR1 substrate: 7%; mIDH1 inhibitor: -14%; VDR inh: 1%; Sfp inh: -9%; TrxR1 inh: inconclusive

How did CCCCc1nc2sc3c(SCC(=O)NCc4ccco4)ncnc3c2c2c1CCC2 do in these assays?
PLK1 PBD block: -12%; TrxR1 substrate: -10%; mIDH1 inhibitor: 0%; VDR inh: -11%; Sfp inh: 45µM*; TrxR1 inh: -27%

How did CCOc1ccc(N2C(=O)/C(=C/c3cccs3)N(CC(=O)OC)C2=S)cc1 do in these assays?
PLK1 PBD block: -6%; TrxR1 substrate: 2%; mIDH1 inhibitor: 0%; VDR inh: 5%; Sfp inh: 9%; TrxR1 inh: 12%

How did CCOC(=O)c1c(NC(=S)Nc2cc([N+](=O)[O-])ccc2OC)sc2c1CCCCC2 do in these assays?
Sfp inh: 22µM*

How did CN(C)c1ccc(N=Nc2ccc(S(=O)(=O)O)cc2)cc1 do in these assays?
TrxR1 substrate: -24%; TrxR1 inh: -28%

What do the screens show for `CC(Sc1nnc(C(F)(F)F)n1C)C(=O)Nc1ccc(S(N)(=O)=O)cc1` (stereo not drawn)?
PLK1 PBD block: 30µM*; TrxR1 substrate: -2%; mIDH1 inhibitor: 3%; VDR inh: -19%; Sfp inh: 19%; TrxR1 inh: 18%

What do the screens show for `COC(=O)c1cc(S(=O)(=O)N2CCOCC2)c(Cl)cc1N1CCOCC1`?
PLK1 PBD block: -6%; TrxR1 substrate: -13%; mIDH1 inhibitor: 11%; VDR inh: 4%; Sfp inh: 9%; TrxR1 inh: -19%

How did N=C1N(c2ccccc2)C(=S)C(=Nc2ccccc2)N1c1ccccc1 do in these assays?
PLK1 PBD block: 27µM*; TrxR1 substrate: 4%[11.4 µM]; mIDH1 inhibitor: 2%; VDR inh: 8.9µM*; TrxR1 inh: 10%[11.4 µM]

What do the screens show for `Cc1ccc(C(=O)CCC(=O)OCc2nnc(-c3ccccc3)o2)cc1`?
PLK1 PBD block: -2%; TrxR1 substrate: 4%; mIDH1 inhibitor: 0%; VDR inh: -2%; TrxR1 inh: 15%

Bioassay records deposited in PubChem BioAssay by National Center for Advancing Translational Sciences (NCATS).
